Screening data as filed in PubChem.
hcDAF12 agonist: H. contortus DAF-12 nuclear receptor activators, primary screen, cell-based, luminescence, HEK293, lit1-tk-luc reporter | HEK293 hcDAF-12 lit1-tk-luc reporter; 0% DMSO, 100% Δ7-dafachronic acid | activation, % at 6.8 µM | 370,000 compounds, 1.4% hits | AID 652067, 2013;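 active = activation above the mean of all tested compounds plus 3 SD, cut at about 5.5% in these data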;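 note: 100% = response to 3 µM Δ7-dafachronic acid high control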
DAX1 inh-1: DAX1 (NR0B1) inhibitors, primary screen, cell-based, HEK293, Gal4-DAX1, luciferase luminescence | inhibition, % at 6.75 µM | 340,000 compounds, 0.99% hits | HEK293 Gal4-DAX1 luciferase reporter | AID 504766, 2011 | Nuclear receptor subfamily 0 group B member 1 (Homo sapiens), P51843;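 active = inhibition above the mean over all tested compounds plus 3 SD, cut at about 4.2% in these data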;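 note: 0% = DAX1-transfected cells with DMSO and 100% = empty-vector control cells with DMSO; inhibition shows as a rise in luminescence from relieved DAX1 repression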
Target sequence (P51843 207-470 limits assumed): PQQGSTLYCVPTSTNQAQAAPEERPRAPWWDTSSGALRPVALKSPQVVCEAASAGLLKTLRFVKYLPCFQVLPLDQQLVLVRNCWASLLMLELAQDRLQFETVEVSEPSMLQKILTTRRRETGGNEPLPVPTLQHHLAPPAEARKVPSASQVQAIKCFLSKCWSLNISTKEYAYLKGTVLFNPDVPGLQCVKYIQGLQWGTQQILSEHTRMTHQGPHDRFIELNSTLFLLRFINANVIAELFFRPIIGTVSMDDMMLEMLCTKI
ssDAF-12 act: S. stercoralis DAF-12 nuclear receptor activators, primary screen, cell-based, luminescence, HEK293, GRIP1 co-expression, lit1-tk-luc | HEK293 ssDAF-12/GRIP1 lit1-tk-luc reporter; % of 3 µM dafachronic acid response | 370,000 compounds, 1% hits | Nuclear hormone receptor DAF-12 (Strongyloides stercoralis) | activation, % at 6.8 µM;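 active = activation above the mean over all tested compounds plus 3 SD, cut at about 0.9% in these data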;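 note: 0% = DMSO-only wells and 100% = 3 µM delta7-dafachronic acid wells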
hgDAF12 agonist: H. glycines DAF-12 receptor agonists, primary screen, cell-based, luminescence, HEK293, GAL4 fusion, UAS-luciferase. Nuclear hormone receptor DAF-12 (Heterodera glycines), GAL4 fusion. HEK293 GAL4-hgDAF12 UAS-luciferase reporter, agonist luminescence; normalized to butyrate control. activation, % at 6.8 µM. 370,000 compounds, 1.8% hits;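 active = activation above a cutoff set at the mean of all screened compounds plus 3 SD, cut at about 10% in these data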;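 note: 0% = DMSO wells and 100% = sodium butyrate wells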
DAX1 inh-2: DAX1 (NR0B1) inhibitors on StAR promoter, primary screen, cell-based, luminescence, SF-1 (NR5A1), full-length DAX-1; HEK293T StAR-luciferase reporter, SF-1/DAX-1 repression relief; inhibition, % at 6.8 µM; 370,000 compounds, 1.1% hits; AID 652010, 2013;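 active = inhibition above the mean over all tested compounds plus 3 SD, cut at about 3.6% in these data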;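 note: 0% = DAX-1 cells with DMSO and 100% = cells lacking DAX-1 with DMSO; higher inhibition means more luminescence from relief of DAX-1 repression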
* = called active by the depositor. In the library only some 4.1% were active in any assay of this set; here they are far more common.

`COc1cc(NC(=O)C2CCCC2)c(OC)cc1Cl` gave hcDAF12 agonist 1.4, DAX1 inh-1 0.4, ssDAF-12 act -1.0, hgDAF12 agonist 1.2 and DAX1 inh-2 0.3.
For COc1cccc(NC(=O)/C=C/c2ccco2)c1 the results were hcDAF12 agonist 1.7, DAX1 inh-1 0.4, ssDAF-12 act 0.5, hgDAF12 agonist 10.5* and DAX1 inh-2 4.0*.
Screening CC(C)c1nnc(NC(=O)c2cccs2)s1 returned hcDAF12 agonist 4.7, DAX1 inh-1 -0.3, ssDAF-12 act -0.2, hgDAF12 agonist 11.6* and DAX1 inh-2 2.2.
For C=C1[C@@H](C)CN[C@@H]1CCO the results were hcDAF12 agonist -0.3, ssDAF-12 act -1.4, hgDAF12 agonist 0.2 and DAX1 inh-2 -0.8.
Screening O=C(CCCN1C(=O)/C(=C\c2ccccc2)SC1=S)Nc1ccc(C(=O)O)cc1 returned hcDAF12 agonist -0.4, DAX1 inh-1 1.3, ssDAF-12 act -1.3, hgDAF12 agonist -0.7 and DAX1 inh-2 0.4.
CN(CCc1ccccn1)C(=O)Nc1cccc(Cl)c1 was read as hcDAF12 agonist 1.6, DAX1 inh-1 1.0, ssDAF-12 act -0.4, hgDAF12 agonist 2.6 and DAX1 inh-2 -0.2.
`CCCN(CC(=O)Nc1ccccc1C)C(=O)c1ccc(Cl)c(S(=O)(=O)N2CCCC2)c1` gave hcDAF12 agonist 0.0, DAX1 inh-1 5.3*, ssDAF-12 act -1.3, hgDAF12 agonist -1.6 and DAX1 inh-2 2.4.
Cc1n[nH]c(C)c1CCC(=O)N/N=C/c1c(C)[nH]c2ccccc12 was read as hcDAF12 agonist 4.2, DAX1 inh-1 6.2*, ssDAF-12 act -0.9, hgDAF12 agonist 1.0 and DAX1 inh-2 -0.4.
`CCOC(=O)C1(C(=O)OCC)COC(=O)C1CN1Cc2cc3ccccc3nc2C1` (stereo unspecified) gave hcDAF12 agonist 4.3, DAX1 inh-1 -1.1, ssDAF-12 act 1.0*, hgDAF12 agonist 2.2 and DAX1 inh-2 -0.9.
O=c1c(CN2CCN(c3cccc(Cl)c3)CC2)coc2c(Cl)cc(Cl)cc12 was read as hcDAF12 agonist 0.6, DAX1 inh-1 -0.3, ssDAF-12 act -1.4, hgDAF12 agonist 0.1 and DAX1 inh-2 -0.6.
`NCCCn1c(C(=O)c2ccc(Cl)cc2)c2ccc(C(F)(F)F)cc2[n+]1[O-]` gave hcDAF12 agonist 5.0, DAX1 inh-1 1.0, ssDAF-12 act 0.2, hgDAF12 agonist 0.1 and DAX1 inh-2 -0.3.
For CC(CCN1CCC(C(O)(c2ccccc2)c2ccccc2)CC1)Oc1cccc(C(F)(F)F)c1 (stereo unspecified) the results were hcDAF12 agonist 6.4*, ssDAF-12 act 0.2, hgDAF12 agonist 1.3 and DAX1 inh-2 0.0.
For Nc1ccc(OCc2ccccc2)cc1[N+](=O)[O-] the results were hcDAF12 agonist 1.0, DAX1 inh-1 -0.4, ssDAF-12 act -0.9, hgDAF12 agonist 11.0* and DAX1 inh-2 -0.8.
CCOC(=O)N1N=C(c2ccccc2)CC1(O)C(F)(F)F (stereo unspecified) was read as hcDAF12 agonist 1.9, DAX1 inh-1 1.4, ssDAF-12 act -0.8, hgDAF12 agonist 9.9 and DAX1 inh-2 1.2.
`COC(=O)c1ccc(NC(=O)c2ccc(NS(=O)(=O)c3cccc4cccnc34)cc2)cc1` gave DAX1 inh-1 -0.2.
`c1ccc(-c2ncc(-c3ccn[nH]3)s2)cc1` gave hcDAF12 agonist 5.4, DAX1 inh-1 -0.1, ssDAF-12 act 2.0*, hgDAF12 agonist 22.3* and DAX1 inh-2 5.4*.
Cc1nc2c(Cl)c(C)nn2c2c1CCC2 was read as hcDAF12 agonist -0.5, DAX1 inh-1 -0.3, ssDAF-12 act -1.6, hgDAF12 agonist 0.5 and DAX1 inh-2 0.0.
Cc1ccccc1NS(=O)(=O)c1nnc(NC(=O)c2ccccc2F)s1 was read as hcDAF12 agonist 0.2, DAX1 inh-1 1.3, ssDAF-12 act -0.6, hgDAF12 agonist 0.6 and DAX1 inh-2 -0.3.
`O=C(NC1CCN(C(=S)NCc2ccco2)CC1)c1cccc(F)c1` gave hcDAF12 agonist -0.5, DAX1 inh-1 -0.3, ssDAF-12 act -1.9, hgDAF12 agonist -1.9 and DAX1 inh-2 -0.9.
Screening COC(=O)Nc1ccc(OCc2ccccc2)cc1 returned hcDAF12 agonist 1.3, DAX1 inh-1 2.0, ssDAF-12 act -0.9, hgDAF12 agonist 6.5 and DAX1 inh-2 2.1.
Screening O=C(NC1CCCCC1)c1cc(C(=O)c2ccccc2Br)c[nH]1 returned hcDAF12 agonist -2.1, DAX1 inh-1 6.4*, ssDAF-12 act -1.6, hgDAF12 agonist -2.0 and DAX1 inh-2 0.1.
`Cc1cc(Cl)ccc1NC(=O)/N=C1/NC(=O)CS1` gave hcDAF12 agonist 0.7, ssDAF-12 act 1.1*, hgDAF12 agonist -1.1 and DAX1 inh-2 0.6.
Cc1ccccc1-c1nc(-c2ccccn2)no1 was read as hcDAF12 agonist 5.2, DAX1 inh-1 -2.6, ssDAF-12 act -0.7, hgDAF12 agonist -2.6 and DAX1 inh-2 1.4.
Screening CN1CCN(Cc2coc3c(Cl)cc(Cl)cc3c2=O)CC1 returned hcDAF12 agonist 0.6, DAX1 inh-1 -0.5, ssDAF-12 act 1.3*, hgDAF12 agonist -2.6 and DAX1 inh-2 0.3.
Screening CC(=O)/C(N=Nc1ccc(C(=O)O)cc1[N+](=O)[O-])=C(\C)O returned hcDAF12 agonist -0.9, DAX1 inh-1 -0.1, ssDAF-12 act -1.2, hgDAF12 agonist 0.1 and DAX1 inh-2 0.6.
`COC(=O)[C@]12CCCCC=C1N(Cc1cccc3ccccc13)C(=O)[C@H](CC(=O)N1CCN(C(=O)C3CC3)CC1)C2` gave hcDAF12 agonist -1.0, ssDAF-12 act -1.6, hgDAF12 agonist -3.4 and DAX1 inh-2 -2.1.
Screening O=C(c1cc2ccccc2oc1=O)N(Cc1cccs1)C1CCS(=O)(=O)C1 (stereo unspecified) returned hcDAF12 agonist 5.8*, DAX1 inh-1 1.4, ssDAF-12 act 0.6, hgDAF12 agonist 7.4 and DAX1 inh-2 1.1.
`O=C(Nc1nnc(C2CC2)s1)c1cccs1` gave hcDAF12 agonist 0.8, DAX1 inh-1 0.4, ssDAF-12 act -0.4, hgDAF12 agonist 5.0 and DAX1 inh-2 3.8*.
`CCOC(=O)/C(C#N)=C/c1cn(CCOc2ccccc2)c2ccccc12` gave hcDAF12 agonist -1.4, DAX1 inh-1 -0.1, ssDAF-12 act 6.7*, hgDAF12 agonist 1.3 and DAX1 inh-2 -0.2.
